The target of experiment [1] is T1, Hexokinase-4 (Homo sapiens) + Glucokinase regulatory protein (Homo sapiens) (UniProt P35557+Q14397). Description: qHTS assay for inhibitors of recombinant human GCK-GKRP interaction: Diaphorase-coupled assay (AID 743205). In short, it runs like this:
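A kinetic fluorescence read (Ex 525/Em 590 nm, every minute for 30 minutes) tracked resorufin from a G6PDH-diaphorase coupled GCK reaction. It contained 10 nM GST-GCK, 10 nM FLAG-GKRP, 5 mM glucose, 0.4 mM ATP in Hepes pH 7.6. Normalized to with/without-enzyme DMSO controls.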
Background: qHTS replaces the single test concentration by a dilution series.

For experiment [2], the target named is T1, Hexokinase-4 (Homo sapiens) + Glucokinase regulatory protein (Homo sapiens). Description: qHTS assay for inhibitors of recombinant human GCK-GKRP interaction: ADP-Glo assay (AID 743206).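 Also: plate controls were DMSO plus enzyme for no effect and no enzyme for full effect.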 In short, it runs like this: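 GST-GCK and FLAG-GKRP (15 nM each in the dispensed mix, with 2 uM S6P) react with 0.4 mM ATP and 5 mM glucose (final) in Hepes pH 7.6 for 60 min at room temperature. ADP is measured by ADP-Glo luminescence.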

The nature of experiment [3]: qHTS assay for measurement of the activity of small molecule inhibitors on Zika virus induced Caspase-3 activity in human iPSC derived neural progenitor cells (hNPCs) (AID 1224857). Also: % of control where 0% means no effect; nearly all actives have a fitted effect of over 65% in size. In short, it runs like this:
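In medium with heparin 2 ug/ml and cyclopamine 2 uM, hNPCs (350 cells/well) received compound for one hour and then Zika virus at 2 FFU/cell; caspase activity was measured by Caspase-Glo 3/7 luminescence 6 h post-infection.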

Experiment [4] can be described thus: qHTS assay for measurement of the activity of small molecule inhibitors on Zika virus induced Caspase-3 activity in human astrocytoma cells (AID 1224859).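 Also: plate controls were ZIKV-infected untreated cells for no effect and uninfected cells for full effect.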 In short, it runs like this:
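A cell-based luminescent caspase-3/7 assay used SNB-19 cells infected with ZIKV (2 FFU/cell) for 6 h following 1 h compound pretreatment.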

Experiment [5] in a line: Natriuretic polypeptide receptor (hNpr1) antagonism - Pilot counterscreen GloSensor control cell line (AID 1347045; calls by dose curve; also: potency is read from the fitted curve at half-maximal effect). In short, it runs like this:
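HEK293 cGMP GloSensor cells preloaded 2 h with 2% GloSensor reagent, then compound 30 min before baseline luminescence read. Stimulated with 50 uM sodium nitroprusside, 20 min at room temperature, then read again; counterscreen for Npr1 antagonism.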
(In general: The purpose of a counterscreen is to sort out artefacts and off-target activity.)

Experiment [6] deals with T1, Hexokinase-4 (Homo sapiens) + Glucokinase regulatory protein (Homo sapiens). As to the kind of experiment: qHTS assay for inhibitors of recombinant human GCK-GKRP interaction: HTRF assay (AID 743207).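 Also: 0% = DMSO with GCK present and -100% = DMSO wells lacking GCK.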 In short, it runs like this:
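After 60 min equilibration at room temperature with anti-FLAG XL665 and anti-GST antibodies, FRET ratio (665/615 nm, excitation 320 nm) was read. Proteins: GST-GCK and FLAG-GKRP, each 5 nM, plus 2 uM S6P, pH 7.1 buffer; GCK-free wells define minimum signal.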

Experiment [7] is described as follows: qHTS Assay for Identifying Gametocytocidal Compounds (AID 743244). Also: potency is read from the fitted curve at half-maximal effect.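 As to max response: % is scaled to controls: 0 for no effect and ±100 for the full control effect; actives lower the fluorescent signal which means gametocytes are killed.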 To be noted: P. falciparum 3D7 stage III-V gametocytes, alamarBlue, 72 h; max response: stronger effect = lower value. In short, it runs like this: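 In this qHTS viability screen, late-stage 3D7 gametocytes are incubated with compound for 72 h, then with alamarBlue for 24 h; reduced resorufin fluorescence marks killing.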

Experiment [8] addresses Atrial natriuretic peptide receptor 2 (Homo sapiens) (UniProt P20594). Description: Natriuretic polypeptide receptor (hNpr2) antagonism - Pilot subtype selectivity assay (AID 1347050; calls by dose curve; also: potency is read from the fitted curve at half-maximal effect). In short, it runs like this: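 Pilot selectivity screen against hNpr2: HEK293 cGMP-sensor cells are treated with LOPAC1280 compounds, then with hNppC peptide at 1 nM final. The cGMP-driven luminescence change over 20 min at room temperature is the read-out.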

Experiment [9] in a line: qHTS assay for cell viability of HEK293 cells (AID 743288). Also: potency is read from the fitted curve at half-maximal effect; nearly all actives have a fitted effect of over 50% in size. To be noted: ATP luminescence (CellTiter-Glo), 18 h; max response: stronger effect = lower value. The procedure, abridged: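 Total intracellular ATP, measured with a luciferase-coupled reagent, indicates the number of viable HEK293 cells. Exposure to test chemicals lasts 18 h at 37 C in 1,536-well format at 2,000 cells/well.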

A short description of experiment [10]: qHTS assay for cell viability of the p53RE-bla HCT-116 cell line (AID 743292). Also: potency is read from the fitted curve at half-maximal effect; nearly all actives have a fitted effect of over 55% in size. The procedure, abridged:
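ATP-based luminescence, 16 h compound exposure at 37 C, p53RE-bla HCT-116 cells at 4,000/well.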

The structures appear in SMILES notation. Values without a mark were called inactive. Results filed as inconclusive are left out. The source made the active and inactive calls. Unless noted, calls follow the shape of the dose curve; as a rule, active = well fitted curve in the direction sought with a large enough effect; inconclusive = small, poorly fitted or top-dose-only effect, or another doubt; inactive = no such curve, though single readings can be large; an effect the other way counts as inactive or inconclusive.

T1 sequence (P35557 whole entry, looked up): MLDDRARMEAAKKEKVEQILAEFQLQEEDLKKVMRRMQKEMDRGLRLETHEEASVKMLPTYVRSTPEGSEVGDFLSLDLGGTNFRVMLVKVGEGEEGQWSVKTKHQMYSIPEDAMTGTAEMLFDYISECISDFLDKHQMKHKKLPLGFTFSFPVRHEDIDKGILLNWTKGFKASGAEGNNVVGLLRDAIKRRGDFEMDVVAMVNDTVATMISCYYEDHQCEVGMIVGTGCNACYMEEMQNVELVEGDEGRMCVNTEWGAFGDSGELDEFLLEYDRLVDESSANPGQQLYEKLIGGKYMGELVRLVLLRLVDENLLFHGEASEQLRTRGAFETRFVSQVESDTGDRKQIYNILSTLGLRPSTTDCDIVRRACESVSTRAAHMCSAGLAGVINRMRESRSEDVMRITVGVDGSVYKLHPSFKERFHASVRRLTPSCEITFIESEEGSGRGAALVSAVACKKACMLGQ
T1 sequence (Q14397 whole entry, looked up): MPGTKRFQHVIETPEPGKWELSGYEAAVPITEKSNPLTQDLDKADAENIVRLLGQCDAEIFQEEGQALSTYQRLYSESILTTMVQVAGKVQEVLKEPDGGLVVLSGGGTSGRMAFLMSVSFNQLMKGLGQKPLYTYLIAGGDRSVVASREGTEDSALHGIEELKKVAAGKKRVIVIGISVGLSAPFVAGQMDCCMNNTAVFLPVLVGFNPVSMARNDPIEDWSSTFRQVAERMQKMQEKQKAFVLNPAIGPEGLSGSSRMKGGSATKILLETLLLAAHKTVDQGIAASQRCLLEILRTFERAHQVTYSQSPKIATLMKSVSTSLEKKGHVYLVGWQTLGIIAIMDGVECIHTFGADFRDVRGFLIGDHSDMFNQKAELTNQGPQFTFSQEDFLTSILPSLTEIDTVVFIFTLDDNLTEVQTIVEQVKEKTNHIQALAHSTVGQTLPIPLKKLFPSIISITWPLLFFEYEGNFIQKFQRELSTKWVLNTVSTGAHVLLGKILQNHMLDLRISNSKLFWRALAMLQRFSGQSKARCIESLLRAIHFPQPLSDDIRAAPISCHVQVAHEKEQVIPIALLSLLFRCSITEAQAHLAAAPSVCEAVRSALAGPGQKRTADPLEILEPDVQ
Atrial natriuretic peptide receptor 2 (Homo sapiens), sequence (P20594 whole entry, looked up): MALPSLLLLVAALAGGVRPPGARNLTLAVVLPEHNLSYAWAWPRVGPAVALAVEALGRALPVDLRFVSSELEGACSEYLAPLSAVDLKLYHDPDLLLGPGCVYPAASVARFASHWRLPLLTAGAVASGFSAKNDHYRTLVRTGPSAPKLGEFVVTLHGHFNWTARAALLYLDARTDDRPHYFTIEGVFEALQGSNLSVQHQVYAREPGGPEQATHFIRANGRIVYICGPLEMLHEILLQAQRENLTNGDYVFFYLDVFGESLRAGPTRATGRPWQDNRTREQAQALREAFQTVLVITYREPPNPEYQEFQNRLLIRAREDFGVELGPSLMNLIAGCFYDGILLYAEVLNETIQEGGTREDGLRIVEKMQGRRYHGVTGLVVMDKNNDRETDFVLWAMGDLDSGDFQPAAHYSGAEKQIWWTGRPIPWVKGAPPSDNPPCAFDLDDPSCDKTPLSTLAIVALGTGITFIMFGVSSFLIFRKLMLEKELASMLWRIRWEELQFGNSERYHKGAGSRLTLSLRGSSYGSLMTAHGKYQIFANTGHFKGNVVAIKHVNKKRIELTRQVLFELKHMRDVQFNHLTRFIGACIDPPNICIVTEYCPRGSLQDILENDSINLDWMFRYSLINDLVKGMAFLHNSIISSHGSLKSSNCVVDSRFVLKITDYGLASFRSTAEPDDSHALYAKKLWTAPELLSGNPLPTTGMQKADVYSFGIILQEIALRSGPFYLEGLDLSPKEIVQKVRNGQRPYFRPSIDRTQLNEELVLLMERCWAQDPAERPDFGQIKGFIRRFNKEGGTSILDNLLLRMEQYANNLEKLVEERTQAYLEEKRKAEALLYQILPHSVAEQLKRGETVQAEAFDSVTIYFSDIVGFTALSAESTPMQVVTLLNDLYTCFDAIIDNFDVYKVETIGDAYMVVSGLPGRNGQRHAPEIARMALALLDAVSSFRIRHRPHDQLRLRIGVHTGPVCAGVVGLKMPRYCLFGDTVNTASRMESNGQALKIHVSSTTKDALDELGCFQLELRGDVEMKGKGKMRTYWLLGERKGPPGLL

Consider `C[C@](Cc1ccc(O)c(O)c1)(NN)C(=O)O`, for which the Potency entry in [1], in experiment [2], in experiment [3], in experiment [4] and in [5] was “inactive” throughout.

Turning to `C=C1C[C@@]23CC[C@H]4[C@@](C)(CCC[C@@]4(C)C(=O)O)[C@@H]2CC[C@]1(O)C3`, the Potency result in experiment [1], in [2], in experiment [6], in experiment [3], in experiment [4] and in [5] was “inactive” each time. In addition, the Potency entry in [8] was “inactive”. In addition, the max response in experiment [7] was 31.3%.

As to `NC(N)=NC(N)=Nc1ccccc1`, the Potency result in [1], in [2], in experiment [6], in experiment [3], in [4] and in experiment [5] was “inactive” each time. In [8], the Potency result was “inactive”. Besides, in experiment [7], the max response was 28.5%.

As to `N#CC(=C(\N)Sc1ccccc1N)/C(C#N)=C(/N)Sc1ccccc1N`, the Potency entry in experiment [1], in [2], in experiment [6], in [3], in [4] and in [8] was “inactive” throughout. In addition, the max response in experiment [7] was 14.1%. Moreover, the Potency in experiment [5] is 18.5 µM (active).

Take `CCCCCCCCCCCCCCCCCCOC[C@H](COP(=O)([O-])OCC[N+](C)(C)C)OC`: the Potency entry in experiment [1], in [2], in [6], in [3] and in [4] was “inactive” in each case. Also, the max response in experiment [7] was 10.4%. In addition, the Potency in experiment [5] is 14.7 µM (active); in [8], 8.26 µM (active).

With `c1ccc(C2CN3CCSC3=N2)cc1` (stereo not given), the Potency entry in experiment [1], in [2], in experiment [6], in experiment [3], in [4] and in experiment [5] was “inactive” throughout.

As to `CCCC(=O)NCCc1c2n(c3ccc(OC)cc13)CCCc1ccccc1-2`, the Potency result in [1], in experiment [2], in experiment [6], in experiment [3], in [4] and in [5] was “inactive” each time. Moreover, in [8], the Potency result is “inactive”. The max response in experiment [7] is 19.4%.

As for `CC[C@@H]1Cc2cc(O)ccc2C2=C1c1ccc(O)cc1C[C@H]2CC`, the Potency result in [1], in experiment [2], in experiment [3], in [4] and in [8] was “inactive” in each case. The Potency in [7] is 3.55 µM (active); in experiment [9], 50.1 µM (active); in [10], 70.8 µM (active); in experiment [5], 20.7 µM (active).

Turning to `COc1ccccc1N1CCN(CCCCN2C(=O)c3ccccc3C2=O)CC1`, the Potency entry in experiment [1], in [2], in [3], in [4], in experiment [5] and in experiment [8] was “inactive” each time. Besides, the max response in experiment [7] was 10.1%.

As to `COc1ccc(C(=O)NCc2cccnc2)cc1C(=O)NCc1cccnc1`, the Potency entry in [1], in experiment [2], in [6], in [3], in experiment [4] and in experiment [5] was “inactive” throughout. For the same compound, the Potency result in experiment [8] is “inactive”. In [7], the max response is 22.9%.

Regarding `CCCCCCC/C=C\CCCCCCCCC(=O)O`, the Potency result in [1], in [2], in experiment [6], in experiment [3], in experiment [4] and in experiment [5] was “inactive” throughout. Further, the max response in experiment [7] was 37.6%.

`NOCC(=O)O`: the Potency result in experiment [1], in [2], in experiment [3], in [4], in experiment [5] and in [8] was “inactive” throughout. Also, in [7], the max response was -2.42%.

Take `Oc1cc2c(cc1O)C(c1ccccc1)CNCC2` (stereo not given): the Potency entry in [1], in experiment [2], in [6], in [3], in experiment [4] and in [5] was “inactive” throughout. Besides, the Potency entry in experiment [8] is “inactive”. In addition, the max response in [7] is 20.1%.

`Nc1ncnc2c1ncn2C1CCCO1` (stereo not given): the Potency entry in experiment [1], in experiment [2], in [6], in experiment [3], in experiment [4] and in experiment [5] was “inactive” each time. For the same compound, the Potency entry in experiment [8] is “inactive”. For the same compound, the max response in [7] was -5.04%.

Regarding `N[C@H](C(=O)O)[C@H]1C[C@@H]1C(=O)O`, the Potency entry in experiment [1], in experiment [2], in experiment [6], in [3], in experiment [4] and in experiment [5] was “inactive” each time. Moreover, the Potency entry in [8] is “inactive”. Moreover, in [7], the max response was 18.4%.

For the compound `COc1ccc(-c2cc3ncc(C)n3c(Nc3ncccc3C(N)=O)n2)cc1OC`, the Potency result in experiment [1], in [2], in [6], in [3], in [4] and in experiment [5] was “inactive” throughout. Besides, in experiment [8], the Potency entry is “inactive”. The max response in experiment [7] was 12.4%.

With `O=c1[nH]c2ccccc2c2ccccc12`, the Potency result in experiment [1], in experiment [2], in experiment [6], in experiment [3], in experiment [4] and in [5] was “inactive” in each case. Further, in [8], the Potency result was “inactive”. Further, the max response in [7] is 36%.

`O[Si](CCCN1CCCCC1)(c1ccc(F)cc1)C1CCCCC1` (stereo not given): the Potency result in [1], in experiment [2], in experiment [6], in experiment [3], in experiment [4] and in experiment [5] was “inactive” throughout. The Potency entry in [8] was “inactive”.

`CC[C@H](NC(=O)c1c(C)c(-c2ccccc2)nc2ccccc12)c1ccccc1`: the Potency result in experiment [1], in [2], in [6], in experiment [3], in [4] and in experiment [5] was “inactive” each time. The Potency result in experiment [8] was “inactive”.

As for `O=C(N[C@@H](Cc1ccccc1)C(=O)CCl)OCc1ccccc1`, the Potency entry in [1], in [2], in experiment [6], in experiment [3] and in experiment [4] was “inactive” in each case. For the same compound, the Potency in [5] was 3.29 µM (active).

Regarding `NCCCNCCCCNCCCN`, the Potency entry in [1], in [2], in experiment [6], in experiment [3], in experiment [4] and in [5] was “inactive” throughout. Besides, the Potency result in [8] was “inactive”. Further, the max response in [7] was 28.9%.

`c1ccc(C(NCCNC(c2ccccc2)c2ccccc2)c2ccccc2)cc1`: the Potency entry in [1], in experiment [2], in [6], in experiment [3] and in experiment [4] was “inactive” in each case. In addition, the Potency in experiment [5] was 13.1 µM (active).

For the compound `CCCOC(=O)c1c(-c2ccccc2)nc(CC)c(C(=O)SCC)c1CCC`, the Potency entry in [1], in experiment [2], in experiment [6], in experiment [3], in [4] and in experiment [5] was “inactive” throughout. For the same compound, the Potency entry in experiment [8] is “inactive”. Also, the max response in [7] is 9.8%.

Take `O=C(O)C1=CCNCC1`: the Potency result in experiment [1], in experiment [2], in experiment [3], in [4], in [5] and in experiment [8] was “inactive” in each case. Besides, in [7], the max response is 2.03%.

With `O=S(=O)(c1cccc2c(Cl)cccc12)N1CCCNCC1`, the Potency entry in [1], in experiment [2], in [6], in experiment [3], in experiment [4] and in experiment [5] was “inactive” in each case.

Consider `NCCCCN=C(N)N`, for which the Potency result in experiment [1], in [2], in experiment [6], in experiment [3], in experiment [4] and in [5] was “inactive” each time. Further, in [8], the Potency entry was “inactive”. Moreover, the max response in experiment [7] is 3.59%.

As for `CC1CCN=C(N)S1` (stereo not given), the Potency entry in [1], in [2], in experiment [6], in experiment [3], in [4] and in experiment [5] was “inactive” throughout. The Potency entry in experiment [8] was “inactive”. Also, the max response in experiment [7] was -7.18%.

These data come from PubChem BioAssay (NCATS).
